From PubChem BioAssay (Tox21)
Several values for one entry are separate records, joined by “and”; a condition that tells them apart may be missing. Identical values can stand only once. Results filed as inconclusive are left out. Where a call stands in place of a potency, no number is given. The source holds several records for some structures; these can differ, active in one and inactive in another. Activity calls are given as the source filed them. Calls follow the shape of the full dose curve.

test: Nuclear factor erythroid 2-related factor 2/antioxidant responsive element (Nrf2/ARE) small molecule agonists: luciferase reporter gene qHTS assay in human keratinocytes (AID 1919969); conditions: KeratinoSens HaCaT ARE-luciferase, luminescence, 24 h; series mostly up to 92.4 µM; also: nearly all actives have a fitted effect of over 35% in size
Text: National Center for Advancing Translational Sciences [NCATS]
Division of Preclinical Innovation [DPI]
U.S. Environmental Protection Agency [EPA]
National Institutes of Environmental Health Sciences [NIEHS]
National Toxicology Program [NTP]
U.S. Food and Drug Administration [FDA]
Oxidative stress has been implicated in the pathogenesis of a variety of diseases ranging from cancer to neurodegeneration. The antioxidant response element (ARE) signaling pathway plays an important role in the amelioration of oxidative stress. The KeratinoSens (Givaudan, Switzerland) is an in vitro test method which quantifies luciferase induction as a measure of activation of Keap1-Nrf2-antioxidationt/electrophile response element (ARE) dependant pathway in HaCaT human keratinocytes stably transfected with a selectable plasmid. The KeratinoSens assay is a cell-based assay with a reporter cell line to detect potential skin sensitizers by their ability to induce the Nrf2/ARE-response. The activation of the report gene under culture conditions can be detected by ONE-Glo Luciferase Assay System (Promega, Madison, WI). This cell line has been used to screen the Tox21 10K compound library to identify agonists that induce oxidative stress. The cytotoxicity of the Tox21 compound library against the KS-ARE cell line was tested in parallel by measuring the cell viability using CellTiter- Fluor assay system (Promega, Madison, WI) in the same wells.
HaCaT derived cell line KeratinoSens were dispensed at 1,500 cells/5uL/well in 1536-well white wall/solid bottom plates using a Multidrop Combi (ThermoFisher Scientific, Waltham, MA) dispenser. After the assay plates were incubated at 37 C/5% CO2 for 5 h, 23 nL of compounds dissolved in DMSO, positive controls or DMSO only was transferred to the assay plate by a pintool workstation (Kalypsys, San Diego, CA). The plates were incubated at 37 C/5% CO2 for 23 h, followed by addition of 1uL/well of CellTiter-Fluor reagent into the assay plates using a Flying Reagent Dispenser (Aurora Discovery, San Diego, CA) for cell viability readout that measures cytotoxicity. After 1 h incubation at 37 C/5% CO2 the fluorescence intensity was measured using a ViewLux (PerkinElmer, Shelton, CT) plate reader. Then 4uL/well of One-Glo were added using a Flying Reagent Dispenser. After the plates were incubated at room temperature for 30 min, the luminescence intensity in the assay plates was measured using ViewLux plate reader.
Potency is read from the fitted curve at half-maximal effect.

| Structure (SMILES) | Potency | activity, positive = activation |
| --- | --- | --- |
| Nc1ccc(Cc2ccc(N)cc2)cc1 | inactive |  |
| CC(C)c1ccc(O)cc1 | inactive |  |
| CC1CC(=O)O1 (stereo not given) | inactive |  |
| OC(O)C(Cl)(Cl)Cl | inactive |  |
| CN(C)c1ccc(C(=O)c2ccc(N(C)C)cc2)cc1 | 67.9 µM (active) and 54.5 µM (active) |  |
| CCOP(=S)(OCC)Oc1ccc([N+](=O)[O-])cc1 | inactive |  |
| CCN(C)N=O | inactive |  |
| Cc1cnc[nH]1 | inactive |  |
| O=C(O)CCl | inactive |  |
| CCC12COCN1COC2 | inactive |  |
| COC(=O)NC(=S)Nc1ccccc1NC(=S)NC(=O)OC | inactive |  |
| Cc1ccc(O)c(C)c1 | inactive |  |
| CCC1(c2ccccc2)CCC(=O)NC1=O (stereo not given) | inactive |  |
| COP(N)(=O)SC (stereo not given) | inactive |  |
| O=C(Cl)OCc1ccccc1 | inactive |  |
| CCCCCCCCCl | inactive |  |
| CC(C)c1ccc(CO)cc1 | inactive |  |
| COP(=O)(OC)OC | 61.6 µM (active) and inactive |  |
| CCOP(=S)(OCC)SCCSCC | inactive |  |
| Clc1ccc(COC(Cn2ccnc2)c2ccc(Cl)cc2Cl)cc1 (stereo not given) | 22.7 µM (active) and 13.3 µM (active) |  |

| Structure (SMILES) | Potency | activity, positive = activation |
| --- | --- | --- |
| CN1CSC(=S)N(C)C1 | 1.21 µM (active) and 2.43 µM (active) |  |
| Cc1cccc([N+](=O)[O-])c1 | inactive |  |
| CCN(CCO)CCO | inactive |  |
| C=CC(=O)NC(C)(C)CC(C)=O | inactive |  |
| ClCCOCOCCCl | inactive |  |
| O=C(CCl)c1ccccc1 | 62 µM (active) and 54.5 µM (active) |  |
| ClCC(Br)CBr (stereo not given) | inactive |  |
| CCN(Cc1ccc(Cl)nc1)/C(=C/[N+](=O)[O-])NC | inactive |  |
| CC(C)OC(=O)Nc1ccccc1 | inactive |  |
| CC(C)(C)C(=O)CCl | inactive |  |
| CCn1cc[n+](C)c1 | inactive |  |
| CSc1nc(NC(C)C)nc(NC(C)C)n1 | inactive |  |
| CCCCC#N | inactive |  |
| CC(C)C(=O)OCC(C)(C)C(OC(=O)C(C)C)C(C)C (stereo not given) | inactive |  |
| Cc1ccc2c(c1N)C(=O)c1ccccc1C2=O | 60.4 µM (active) and 1.93 µM (active) |  |
| CC[n+]1ccccc1 | inactive |  |
| O=c1[nH]c2ccccc2n1C1CCN(CCCC(c2ccc(F)cc2)c2ccc(F)cc2)CC1 | inactive |  |
| CCCCCCCCCCCCCl | inactive |  |
| Brc1c(Br)c(Br)c(Br)c(Br)c1Br |  | 1.37% [at 8.39 µM] (inactive) |
| COc1cc2c(cc1OC)[C@@]13CCN4CC5=CCO[C@H]6CC(=O)N2[C@H]1[C@H]6[C@H]5C[C@H]43 | inactive |  |
